Experimental data published in PubChem BioAssay (EPA / NIEHS).
Calls of active or inactive are those of the source. Rule for the calls: active = hit-call score of the fitted dose curve at least 0.9, where 1 is the maximum; inactive = score below 0.9.

Columns and labels:
[1] = CEETOX_H295R_PROG: CeeTox H295R High-throughput Steroidogenesis Assay for Progesterone (PROG) (AID 2283442); details: actives raise or lower the signal
Method in brief: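 Progesterone read-out: HPLC-MS/MS on MTBE extracts of conditioned medium after 48 h chemical exposure of forskolin-primed (10 uM, 48 h) H295R cells. Gain or loss of signal was fitted relative to DMSO baseline.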

[2] = read-out: Tumor necrosis factor receptor superfamily member 6 (Homo sapiens) (UniProt P25445); assay: LTEA_HepaRG_FAS: Life Technologies and Expression Analysis (LTEA) Assay for Fas cell surface death receptor (FAS) using HepaRG (AID 2283447); details: mRNA level, 48 h; actives raise or lower the signal
Method in brief: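 Differentiated HepaRG cells in serum-free induction medium were exposed 48 h to 8 half-log concentrations up to 100 uM in 0.5% DMSO, in duplicate. FAS mRNA was measured by qRT-PCR normalised to ACTB, GAPDH and POLR2A; bidirectional fit versus DMSO.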

[3] = read-out: Fatty acid synthase (Homo sapiens) (UniProt P49327); assay: LTEA_HepaRG_FASN: Life Technologies and Expression Analysis (LTEA) Assay for Fatty Acid Synthase (FASN) using HepaRG (AID 2283448); details: mRNA level, 48 h; actives raise or lower the signal
Method in brief: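 FASN transcript measured by TaqMan qRT-PCR, normalised to three housekeeping genes, after 48 h chemical exposure of HepaRG cells. Eight-point half-log series from 100 uM in 0.5% DMSO, duplicates; gain or loss fitted against vehicle.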

[4] = read-out: Cyclin Dependent Kinase Inhibitor 1A (CDKN1A), CDKN1A (gene 1026); assay: LTEA_HepaRG_CDKN1A: Life Technologies and Expression Analysis (LTEA) Assay for Cyclin Dependent Kinase Inhibitor 1A (CDKN1A) using HepaRG (AID 2283450); details: mRNA level, 48 h; actives raise or lower the signal
Method in brief: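 HepaRG, 48 h dosing, 8-pt half-log series from 100 uM top, 0.5% DMSO vehicle, duplicates. Readout: TaqMan qRT-PCR of CDKN1A transcript, housekeeping-normalized (ACTB, GAPDH, POLR2A). Up/down curve fit relative to DMSO.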

[5] = read-out: Cyclin D1 (CCND1), CCND1 (gene 595); assay: LTEA_HepaRG_CCND1: Life Technologies and Expression Analysis (LTEA) Assay for Cyclin D1 (CCND1) using HepaRG (AID 2283451); details: mRNA level, 48 h; actives raise or lower the signal
Method in brief: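 qRT-PCR (Fluidigm 96.96 array) read-out of transcript level, housekeeping-normalized (ACTB/GAPDH/POLR2A). HepaRG cells, 48 h chemical exposure, 8-point half-log series from 100 uM, 0.5% DMSO vehicle; gain or loss relative to DMSO baseline.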

[6] = read-out: catalase (CAT), CAT (gene 847); assay: LTEA_HepaRG_CAT: Life Technologies and Expression Analysis (LTEA) Assay for catalase (CAT) using HepaRG (AID 2283452); details: mRNA level, 48 h; actives raise or lower the signal
Method in brief: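 HepaRG cells in serum-free induction medium, 0.5% DMSO vehicle, exposed 48 h in duplicate over 8 half-log concentrations from 100 uM. CAT mRNA measured by qRT-PCR, normalized to ACTB, GAPDH, POLR2A; bidirectional fit versus DMSO.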

[7] = read-out: flavin-containing dimethylaniline monooxygenases 3 (FMO3), FMO3 (gene 2328); assay: LTEA_HepaRG_FMO3: Life Technologies and Expression Analysis (LTEA) Assay for flavin-containing dimethylaniline monooxygenases 3 (FMO3) using HepaRG (AID 2283453); details: mRNA level, 48 h; actives raise or lower the signal
Method in brief: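 FMO3 transcript quantified by TaqMan qRT-PCR against three housekeeping genes after 48 h chemical exposure of HepaRG cells. Eight-point half-log series, top 100 uM, 0.5% DMSO vehicle; phenobarbital 1mM induction control; up- or down-regulation fitted.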

[8] = read-out: Cytochrome P450 (CYP1A1), CYP1A1 (gene 1543); assay: LTEA_HepaRG_CYP1A1: Life Technologies and Expression Analysis (LTEA) Assay for Cytochrome P450 (CYP1A1) using HepaRG (AID 2283454); details: mRNA level, 48 h; actives raise or lower the signal
Method in brief: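 qRT-PCR read-out: CYP1A1 transcript normalized to three housekeeping genes, fitted bidirectionally against 0.5% DMSO vehicle baseline. Human HepaRG cells, 48 h chemical exposure, 8-point half-log series topping at 100 uM.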

[9] = read-out: Forkhead box O1 (FOXO1), FOXO1 (gene 2308); assay: LTEA_HepaRG_FOXO1: Life Technologies and Expression Analysis (LTEA) Assay for Forkhead box O1 (FOXO1) using HepaRG (AID 2283456); details: mRNA level, 48 h; actives raise or lower the signal
Method in brief: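 HepaRG, 48 h exposure, 8-pt half-log series from 100 uM in 0.5% DMSO, duplicates; Fluidigm qRT-PCR mRNA, housekeeping-normalised; bidirectional fit vs DMSO baseline.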

[10] = CEETOX_H295R_TESTO: CeeTox H295R High-throughput Steroidogenesis Assay for Testosterone (TESTO) (AID 2283457); details: actives raise or lower the signal
Method in brief: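 Readout: testosterone quantified by HPLC-MS/MS (C18, ESI positive) after MTBE liquid-liquid extraction of culture medium. Cells were H295R, 48 h chemical exposure per OECD 456 with modifications. Gain or loss of signal fitted relative to DMSO.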

[11] = read-out: growth arrest and DNA damage 45 (GADD45A), GADD45A (gene 1647); assay: LTEA_HepaRG_GADD45A: Life Technologies and Expression Analysis (LTEA) Assay for growth arrest and DNA damage 45 (GADD45A) using HepaRG (AID 2283458); details: mRNA level, 48 h; actives raise or lower the signal
Method in brief: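 GADD45A expression was measured by TaqMan qRT-PCR against three housekeeping genes (ACTB, GAPDH, POLR2A) after 48 h treatment of HepaRG cells. Eight-point half-log series up to 100 uM in 0.5% DMSO, run in duplicate.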

[12] = read-out: ABC Transporter (ABCB1), ABCB1 (gene 5243); assay: LTEA_HepaRG_ABCB1: Life Technologies and Expression Analysis (LTEA) Assay for ABC Transporter (ABCB1) using HepaRG (AID 2283460); details: mRNA level, 48 h; actives raise or lower the signal
Method in brief: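 HepaRG, 48 h exposure, 8-pt half-log series from 100 uM, 0.5% DMSO vehicle, duplicates. Readout: ABCB1 transcript by Fluidigm TaqMan qRT-PCR, housekeeping-normalized; bidirectional curve fit vs DMSO baseline.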

[13] = read-out: ABC Transporter (ABCC3), ABCC3 (gene 8714); assay: LTEA_HepaRG_ABCC3: Life Technologies and Expression Analysis (LTEA) Assay for ABC Transporter (ABCC3) using HepaRG (AID 2283462); details: mRNA level, 48 h; actives raise or lower the signal
Method in brief: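 qRT-PCR read-out of ABCC3 transcript, normalized to three housekeeping genes (ACTB, GAPDH, POLR2A), after 48 h chemical exposure of human HepaRG cells. Eight half-log concentrations, highest 100 uM, in 0.5% DMSO; gain or loss fitted relative to DMSO baseline.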

[14] = read-out: ABC Transporter (ABCB11), ABCB11 (gene 8647); assay: LTEA_HepaRG_ABCB11: Life Technologies and Expression Analysis (LTEA) Assay for ABC Transporter (ABCB11) using HepaRG (AID 2283463); details: mRNA level, 48 h; actives raise or lower the signal
Method in brief: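 HepaRG, 48 h exposure, 8-pt half-log CRC top 100 uM, 0.5% DMSO vehicle, duplicates. Readout: TaqMan qRT-PCR of ABCB11 mRNA, housekeeping-normalized (ACTB/GAPDH/POLR2A). Bidirectional fit vs DMSO baseline.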

[15] = read-out: ABC Transporter (ABCC2), ABCC2 (gene 1244); assay: LTEA_HepaRG_ABCC2: Life Technologies and Expression Analysis (LTEA) Assay for ABC Transporter (ABCC2) using HepaRG (AID 2283464); details: mRNA level, 48 h; actives raise or lower the signal
Method in brief: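 qRT-PCR (TaqMan, Fluidigm array) read-out of ABCC2 mRNA, normalized to three housekeeping genes. Differentiated HepaRG cells were treated 48 h in serum-free induction medium with 8-point half-log series from 100 uM in 0.5% DMSO; curves fitted bidirectionally relative to DMSO.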

[16] = read-out: Broad substrate specificity ATP-binding cassette transporter ABCG2 (Homo sapiens) (UniProt Q9UNQ0); assay: LTEA_HepaRG_ABCG2: Life Technologies and Expression Analysis (LTEA) Assay for ABC Transporter (ABCG2) using HepaRG (AID 2283465); details: mRNA level, 48 h; actives raise or lower the signal
Method in brief: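 HepaRG, 48 h exposure, 8-pt half-log series from 100 uM, 0.5% DMSO vehicle, duplicates. Readout: ABCG2 transcript by qRT-PCR (Fluidigm array), housekeeping-normalized; bidirectional curve fit relative to DMSO baseline.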

[17] = read-out: Cyclin D2 (CCND2), CCND2 (gene 894); assay: LTEA_HepaRG_CCND2: Life Technologies and Expression Analysis (LTEA) Assay for Cyclin D2 (CCND2) using HepaRG (AID 2283449); details: mRNA level, 48 h; actives raise or lower the signal;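 note: CCND2 transcript measured by TaqMan qRT-PCR and normalised to three housekeeping genes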
Method in brief: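 HepaRG, 48 h dosing, 8-pt half-log curve from 100 uM, 0.5% DMSO; duplicate wells. Readout: CCND2 transcript by microfluidic qRT-PCR, housekeeping-normalised; bidirectional fit vs DMSO baseline.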

[18] = read-out: CFLAR gene, CFLAR (gene 8837); assay: LTEA_HepaRG_CFLAR: Life Technologies and Expression Analysis (LTEA) Assay for CFLAR gene using HepaRG (AID 2283455); details: mRNA level, 48 h; actives raise or lower the signal
Method in brief: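 qRT-PCR read-out (Fluidigm/TaqMan) of CFLAR mRNA, normalized to three housekeeping genes, in differentiated human HepaRG cells after 48 h chemical exposure; 8-point half-log series from 100 uM in 0.5% DMSO; bidirectional curve fitting versus DMSO.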

[19] = read-out: growth arrest and DNA damage 45 (GADD45B), GADD45B (gene 4616); assay: LTEA_HepaRG_GADD45B: Life Technologies and Expression Analysis (LTEA) Assay for growth arrest and DNA damage 45 (GADD45B) using HepaRG (AID 2283461); details: mRNA level, 48 h; actives raise or lower the signal
Method in brief: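 qRT-PCR read-out (Fluidigm TaqMan, housekeeping-normalized) of mRNA change in human HepaRG cells after 48 h chemical exposure; 8-point curve, top 100 uM, half-log steps, 0.5% DMSO vehicle; gain or loss fitted relative to DMSO baseline.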

Measured: AC50

Broad substrate specificity ATP-binding cassette transporter ABCG2 (Homo sapiens), sequence (Q9UNQ0 whole entry, looked up): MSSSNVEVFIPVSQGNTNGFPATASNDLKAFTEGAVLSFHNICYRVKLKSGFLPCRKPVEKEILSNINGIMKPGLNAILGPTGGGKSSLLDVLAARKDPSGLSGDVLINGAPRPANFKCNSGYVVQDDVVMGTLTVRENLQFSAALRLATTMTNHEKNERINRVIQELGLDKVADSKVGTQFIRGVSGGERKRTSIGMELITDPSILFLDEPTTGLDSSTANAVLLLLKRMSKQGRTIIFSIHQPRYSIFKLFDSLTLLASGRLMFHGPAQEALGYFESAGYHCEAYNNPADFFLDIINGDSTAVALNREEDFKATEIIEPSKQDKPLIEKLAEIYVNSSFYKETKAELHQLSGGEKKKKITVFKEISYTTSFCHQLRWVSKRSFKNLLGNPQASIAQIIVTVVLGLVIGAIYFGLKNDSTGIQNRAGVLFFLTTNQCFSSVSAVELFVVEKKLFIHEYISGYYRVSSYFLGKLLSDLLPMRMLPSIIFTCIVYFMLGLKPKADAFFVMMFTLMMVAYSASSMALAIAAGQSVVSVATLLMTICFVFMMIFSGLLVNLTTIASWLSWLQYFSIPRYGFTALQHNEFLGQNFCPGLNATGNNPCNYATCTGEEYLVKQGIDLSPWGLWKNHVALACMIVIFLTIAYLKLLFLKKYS
Fatty acid synthase (Homo sapiens), sequence (P49327 whole entry, looked up): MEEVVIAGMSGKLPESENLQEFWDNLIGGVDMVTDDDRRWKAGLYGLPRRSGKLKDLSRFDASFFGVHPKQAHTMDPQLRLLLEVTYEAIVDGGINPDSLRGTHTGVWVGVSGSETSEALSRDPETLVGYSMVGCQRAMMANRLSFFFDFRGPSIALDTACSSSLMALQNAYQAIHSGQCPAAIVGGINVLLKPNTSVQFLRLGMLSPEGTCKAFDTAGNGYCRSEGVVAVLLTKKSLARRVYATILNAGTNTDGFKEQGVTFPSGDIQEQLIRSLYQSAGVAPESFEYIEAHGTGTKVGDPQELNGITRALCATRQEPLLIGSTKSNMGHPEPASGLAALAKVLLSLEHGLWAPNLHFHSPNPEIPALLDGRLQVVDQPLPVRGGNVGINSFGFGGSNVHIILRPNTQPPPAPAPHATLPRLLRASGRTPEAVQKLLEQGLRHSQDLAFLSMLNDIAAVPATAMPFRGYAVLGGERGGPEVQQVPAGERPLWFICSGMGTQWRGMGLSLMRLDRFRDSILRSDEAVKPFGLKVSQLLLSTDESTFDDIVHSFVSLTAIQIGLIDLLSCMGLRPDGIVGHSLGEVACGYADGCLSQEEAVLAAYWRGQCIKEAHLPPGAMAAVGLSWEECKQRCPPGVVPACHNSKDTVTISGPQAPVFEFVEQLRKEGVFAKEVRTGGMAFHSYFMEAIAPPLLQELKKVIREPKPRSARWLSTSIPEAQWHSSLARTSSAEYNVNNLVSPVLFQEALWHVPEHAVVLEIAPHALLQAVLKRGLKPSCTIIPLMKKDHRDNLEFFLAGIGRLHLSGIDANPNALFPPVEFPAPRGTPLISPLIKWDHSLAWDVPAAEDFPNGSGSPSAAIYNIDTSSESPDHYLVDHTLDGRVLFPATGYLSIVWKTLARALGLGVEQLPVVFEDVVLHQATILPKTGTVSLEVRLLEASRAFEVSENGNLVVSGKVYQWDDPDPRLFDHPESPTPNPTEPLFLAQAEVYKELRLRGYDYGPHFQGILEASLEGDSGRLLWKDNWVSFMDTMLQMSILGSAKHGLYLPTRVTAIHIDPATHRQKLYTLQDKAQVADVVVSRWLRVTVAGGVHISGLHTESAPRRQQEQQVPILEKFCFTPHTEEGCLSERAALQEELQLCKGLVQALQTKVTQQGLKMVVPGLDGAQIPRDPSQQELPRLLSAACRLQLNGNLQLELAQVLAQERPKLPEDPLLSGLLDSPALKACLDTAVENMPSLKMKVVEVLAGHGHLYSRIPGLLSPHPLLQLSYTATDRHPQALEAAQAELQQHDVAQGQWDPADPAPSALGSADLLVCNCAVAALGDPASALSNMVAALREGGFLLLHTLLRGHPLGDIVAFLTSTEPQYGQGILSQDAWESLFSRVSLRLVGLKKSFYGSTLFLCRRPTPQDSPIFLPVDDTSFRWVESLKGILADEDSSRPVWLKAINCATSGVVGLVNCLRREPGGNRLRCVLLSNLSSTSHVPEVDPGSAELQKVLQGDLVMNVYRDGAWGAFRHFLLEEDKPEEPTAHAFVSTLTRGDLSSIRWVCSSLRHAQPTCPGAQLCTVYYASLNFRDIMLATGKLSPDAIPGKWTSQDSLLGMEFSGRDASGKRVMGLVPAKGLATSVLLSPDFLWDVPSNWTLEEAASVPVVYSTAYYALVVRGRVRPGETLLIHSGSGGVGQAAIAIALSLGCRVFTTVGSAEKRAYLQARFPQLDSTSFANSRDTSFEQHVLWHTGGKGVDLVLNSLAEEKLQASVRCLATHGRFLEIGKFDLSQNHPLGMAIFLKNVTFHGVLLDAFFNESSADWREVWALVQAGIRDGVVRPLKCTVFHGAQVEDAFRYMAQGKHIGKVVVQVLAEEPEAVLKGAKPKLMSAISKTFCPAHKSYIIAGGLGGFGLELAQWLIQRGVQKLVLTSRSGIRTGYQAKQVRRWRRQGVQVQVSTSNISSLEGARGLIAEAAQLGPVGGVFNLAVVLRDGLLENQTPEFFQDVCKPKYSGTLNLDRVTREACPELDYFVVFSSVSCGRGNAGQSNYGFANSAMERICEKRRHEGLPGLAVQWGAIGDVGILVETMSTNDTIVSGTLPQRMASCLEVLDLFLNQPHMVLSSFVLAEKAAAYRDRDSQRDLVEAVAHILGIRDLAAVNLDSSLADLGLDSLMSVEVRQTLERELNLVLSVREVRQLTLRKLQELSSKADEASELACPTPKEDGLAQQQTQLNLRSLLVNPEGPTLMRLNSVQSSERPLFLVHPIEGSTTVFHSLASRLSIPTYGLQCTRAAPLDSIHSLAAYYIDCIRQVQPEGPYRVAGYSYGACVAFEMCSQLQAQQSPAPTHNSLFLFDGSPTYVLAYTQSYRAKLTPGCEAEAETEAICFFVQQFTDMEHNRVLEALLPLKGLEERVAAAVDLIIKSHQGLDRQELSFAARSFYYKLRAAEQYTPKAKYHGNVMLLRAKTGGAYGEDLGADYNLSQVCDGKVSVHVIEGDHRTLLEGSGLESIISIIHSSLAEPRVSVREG

COP(=S)(OC)SCn1nnc2ccccc2c1=O
active: [8] 50 µM | [16] 15.5 µM
not listed: [17] | [18] | [19]
inactive: all other assays above

CNC(=O)Oc1cccc2ccccc12
active: [17] 0.0193 µM
not listed: [10] | [18] | [19]
inactive: all other assays above

COc1cc(Cl)c(OC)cc1Cl
active: [8] 27.9 µM
not listed: [10] | [15] | [17] | [19]
inactive: all other assays above

COC(=O)NC(=S)Nc1ccccc1NC(=S)NC(=O)OC
active: [8] 39.2 µM | [12] 17.4 µM | [15] 35.4 µM
not listed: [10] | [18]
inactive: all other assays above
